91 compounds from ChEMBL document CHEMBL1201862, “PubChem BioAssay data set” (2004) can be followed below.

The whole screen tested about 400,000 compounds, of which about 2,100 (0.53%) were called active. About 14% were inconclusive and are not listed. This is one part of a sample in which actives are shown more often than they occur. No rule for the calls is given here.

The assay deals with Ataxin-2 (Homo sapiens) (UniProt Q99700). The assay can be described thus: qHTS for Inhibitors of ATXN expression. The assay is classed as functional.
Ataxin-2 (Homo sapiens), sequence (Q99700 whole entry): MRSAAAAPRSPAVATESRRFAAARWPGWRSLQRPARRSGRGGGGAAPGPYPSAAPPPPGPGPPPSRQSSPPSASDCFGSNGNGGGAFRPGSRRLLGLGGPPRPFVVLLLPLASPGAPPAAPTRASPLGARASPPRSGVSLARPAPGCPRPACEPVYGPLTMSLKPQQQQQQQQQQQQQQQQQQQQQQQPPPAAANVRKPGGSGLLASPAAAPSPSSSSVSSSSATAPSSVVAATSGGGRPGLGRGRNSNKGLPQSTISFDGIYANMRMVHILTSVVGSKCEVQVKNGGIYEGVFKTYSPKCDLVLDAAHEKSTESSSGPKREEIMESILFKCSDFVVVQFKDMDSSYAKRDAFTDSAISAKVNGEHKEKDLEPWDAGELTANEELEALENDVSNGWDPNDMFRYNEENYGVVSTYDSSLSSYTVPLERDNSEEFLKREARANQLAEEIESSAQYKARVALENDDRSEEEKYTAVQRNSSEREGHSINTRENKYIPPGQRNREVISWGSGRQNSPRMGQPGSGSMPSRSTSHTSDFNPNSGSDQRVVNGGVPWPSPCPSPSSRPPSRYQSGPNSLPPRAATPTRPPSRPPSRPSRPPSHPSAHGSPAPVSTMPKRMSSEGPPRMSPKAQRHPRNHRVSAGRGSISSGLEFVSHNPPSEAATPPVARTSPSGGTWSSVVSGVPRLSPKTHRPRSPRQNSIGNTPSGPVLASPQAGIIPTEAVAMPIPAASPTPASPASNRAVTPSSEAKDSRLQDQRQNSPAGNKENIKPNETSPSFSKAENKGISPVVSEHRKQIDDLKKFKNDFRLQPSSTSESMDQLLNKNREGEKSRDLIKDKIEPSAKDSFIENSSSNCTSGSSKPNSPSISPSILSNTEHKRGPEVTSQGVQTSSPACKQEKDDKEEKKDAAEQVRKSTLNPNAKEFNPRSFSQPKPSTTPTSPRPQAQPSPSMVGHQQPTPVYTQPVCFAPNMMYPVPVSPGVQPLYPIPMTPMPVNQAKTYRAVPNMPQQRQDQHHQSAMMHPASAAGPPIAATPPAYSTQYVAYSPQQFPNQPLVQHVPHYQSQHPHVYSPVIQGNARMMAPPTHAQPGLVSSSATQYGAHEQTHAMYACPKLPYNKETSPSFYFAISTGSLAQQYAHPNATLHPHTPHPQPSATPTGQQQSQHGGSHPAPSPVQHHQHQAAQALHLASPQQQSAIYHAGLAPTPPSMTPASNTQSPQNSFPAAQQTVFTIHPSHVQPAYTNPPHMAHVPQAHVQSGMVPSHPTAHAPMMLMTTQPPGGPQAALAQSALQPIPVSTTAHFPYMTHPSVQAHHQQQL
For `CCS(=O)(=O)c1nc(S(=O)(=O)c2ccc(C)cc2)c(N2CCN(C)CC2)s1`, the Potency result is “inactive”.
Under `COc1cccc2c1cc1c(=O)n(CC(=O)NCCCN3CCN(C)CC3)nc(C)n12` stands “inactive”; under `O=C(C[C@H]1C[C@H](C(=O)N2CCCCC2)[C@@]2(CCc3ccccc3)c3[nH]c4ccc(Cl)cc4c3CCN2C1=O)NCCCn1ccnc1`, 28.2 µM (active).
`O=C(CCl)N1CCN2C(=O)c3ccccc3C12c1ccc(Cl)cc1` (stereo unspecified): the Potency was 21.2 µM (active).
Under `COc1cc(C(=O)OCc2ccc(C)cc2)cc(NC(=O)c2cccs2)c1OC` stands “inactive”.
For `Cn1c(S(=O)(=O)c2ccc([N+](=O)[O-])cc2)nc(Br)c1Br`, the Potency result was “inactive”.
The value for `C=CCc1cccc(/C=N/NC(=O)C(=O)Nc2ccc(C)cc2)c1O` was “inactive”.
Consider `O=C(COC(=O)c1cccc([N+](=O)[O-])c1)NNC(=O)c1cccs1`, for which the Potency result was “inactive”.
Turning to `CC(C)CN(CC(C)C)CC(O)Cn1cc(/C=C/C(=O)c2ccccc2)c2ccccc21` (stereo unspecified), the Potency result is “inactive”.
For the compound `O=C(Cc1cccs1)N1CCN(S(=O)(=O)c2ccc(Cl)c(C(F)(F)F)c2)CC1`, the Potency entry is “inactive”.
Turning to `COc1cc(C)c(/C=C(\C#N)C(=O)Nc2ccc(C)cc2)cc1C(C)C`, the Potency result was “inactive”.
Take `CCCCNC(=O)COC(=O)c1c2c(nc3ccccc13)/C(=C/c1cccs1)CC2`: the Potency entry is “inactive”.
Take `OC1=C2C(=Nc3ccccc3SC2c2ccc(Cl)c(Cl)c2)c2ccccc21` (stereo unspecified): the Potency is 31.6 µM (active).
On to `C[C@H]1CCC[C@]2(C)C[C@H]3OC(=O)C(CN4CCCCCC4)[C@H]3C=C12` (stereo partly specified), for which the Potency is 39.8 µM (active).
Turning to `O=C1NC[C@@H](Cc2cccc3ccccc23)N(CCc2cc(C(F)(F)F)cc(C(F)(F)F)c2)C1=O`, the Potency is 31.6 µM (active).
As for `COC(=O)C1=C(C)N(Cc2ccccc2)C(NCc2ccccc2)=N[C@H]1c1cccc(C(F)(F)F)c1`, the Potency is 35.5 µM (active).
Under `CSCC(=O)Nc1cc(C)on1` stands “inactive”.
In the case of `CCCCn1c(=O)[nH]c2nc3cc(N)ccc3nc2c1=O`, the Potency entry was “inactive”.
For the compound `CCCCCCCNC(=O)C1(CC2CC(c3ccc(Cl)cc3)=NO2)CCNCC1` (stereo unspecified), the Potency is 25.1 µM (active).
For the compound `COc1cc(-c2nc3ccccn3c2/N=C/c2cccc(OC)c2O)ccc1O`, the Potency result was “inactive”.
As for `CC(C)(C)[C@H](N)C(=O)N[C@H]1CCC2C3CC=C4C[C@@H](O)CC[C@]4(C)C3CC[C@@]21C` (stereo partly specified), the Potency was 37.7 µM (active).
In the case of `COc1ccc(C2CC(c3ccccc3C(F)(F)F)=NN2c2ccc(S(N)(=O)=O)cc2)cc1` (stereo unspecified), the Potency entry was “inactive”.
For `O=C(NN/C=C1\C(=O)N(c2ccccc2Cl)C(=O)c2ccccc21)c1cccnc1`, the Potency entry was “inactive”.
Regarding `COc1ccc(/C=N/N(C)C2=NS(=O)(=O)c3ccccc32)cc1`, the Potency result was “inactive”.
As to `COc1ccc(OC)c(/C=C2\Oc3cc(OCC(=O)N4CCC(C(=O)O)CC4)ccc3C2=O)c1`, the Potency entry was “inactive”.
Regarding `Cc1cccn2c(Nc3ccc4c(c3)OCCO4)c(-c3ccc(Br)o3)nc12`, the Potency is 39.8 µM (active).
Turning to `COc1cc(/C=C/c2ccc3cccc(OC)c3n2)c(OC(C)=O)c([N+](=O)[O-])c1`, the Potency is 35.5 µM (active).
On to `Cc1ccc2[nH]c3c(c2c1)CCCC3NCCO` (stereo unspecified), for which the Potency entry is “inactive”.
With `COc1cccc(NC(=O)N2CCCC2C(=O)Nc2cc(C)ccc2OC)c1` (stereo unspecified), the Potency entry is “inactive”.
In the case of `CCN(c1ccc(N/C=C2/C(=O)N(Cc3ccc(OC)cc3)C(=O)c3ccccc32)cc1)C(C)C`, the Potency result was “inactive”.
With `Cc1cc(C)c(S(=O)(=O)NCc2ccc3c(c2)OCO3)c(C)c1`, the Potency result is “inactive”.
For the compound `CCN1C(=O)c2cccc3c(Cl)ccc(c23)C1=O`, the Potency entry was “inactive”.
`Cc1cccc(NC(=S)N/N=C/c2ccc([N+](=O)[O-])s2)c1`: the Potency is 31.6 µM (active).
In the case of `COc1ccc(CC(=O)N2CCN(c3ccccc3)CC2)cc1`, the Potency result was “inactive”.
As to `CC1CCCN(Cc2c(O)ccc3c2O/C(=C\c2ccco2)C3=O)C1` (stereo unspecified), the Potency entry was “inactive”.
As to `COc1ccc(CN(C)C(C)C(=O)N(C)CC(=O)Nc2ccc(C)cc2)cc1F` (stereo unspecified), the Potency result is “inactive”.
Consider `CCCn1c(CC)nc([N+](=O)[O-])c1S(=O)(=O)c1ccccc1`, for which the Potency is 35.5 µM (active).
On to `C=CC[C@@H](CC(=O)N[C@@H](CO)Cc1ccccc1)C(=O)N[C@H](COC(=O)[C@H](CC=C)CC(=O)OC(C)(C)C)Cc1c[nH]c2ccccc12`, for which the Potency is 28.2 µM (active).
As to `COc1cc(NC(=O)c2sc3ncn(CC(=O)N4CCC(C)CC4)c(=O)c3c2C)cc(OC)c1OC`, the Potency entry was “inactive”.
Under `Nc1c(C(=O)NCCN2CCOCC2)c2nc3ccccc3nc2n1-c1cccc(F)c1` stands “inactive”; under `Cc1cc(C(F)(F)F)c2c(N)c(C(=O)Nc3cc(C)on3)sc2n1`, “inactive”.
With `CCC(=O)Oc1ccc2c(c1)O/C(=C\c1ccco1)C2=O`, the Potency entry is “inactive”.
As for `COc1ccc2[nH]c(SCC(=O)NC(C)c3ccccc3)nc2c1` (stereo unspecified), the Potency result was “inactive”.
Consider `CCN(CC)S(=O)(=O)c1ccc(N2CCCC2)c(NC(=O)Cc2cc(OC)c(OC)c(OC)c2)c1`, for which the Potency entry is “inactive”.
The value for `O=C(N/N=C/c1cc(Br)c(O)c(Br)c1)c1cc2c(ccc3ccccc32)o1` was “inactive”.
As for `CCN(CC)c1ccc2c(C)c(CO)c(=O)oc2c1`, the Potency entry was “inactive”.
In the case of `O=C(OCC(=O)N1CCCC1=O)C1CCN(S(=O)(=O)c2ccc(Cl)c(C(F)(F)F)c2)CC1`, the Potency entry was “inactive”.
The value for `COc1cc(OC)c2cc(C(=O)N/N=C/c3ccccc3O)[nH]c2c1` was “inactive”.
As to `Nc1c(C(=O)Nc2ccccc2F)sc2nc(Cc3ccccc3)cc(C(F)(F)F)c12`, the Potency result is “inactive”.
Consider `CCCCN(C)Cc1cc(=O)oc2cc3c(cc12)CCCC3`, for which the Potency entry was “inactive”.
Regarding `O=C(C[C@H]1C[C@H](C(=O)N2CCCCC2)[C@@]2(CCc3ccccc3)c3[nH]c4cc(-c5ccco5)ccc4c3CCN2C1=O)NCCN1CCOCC1`, the Potency is 31.6 µM (active).
For the compound `CC(=O)Nc1ccc(NC(=O)CC2CCCC2)cc1`, the Potency entry was “inactive”.
In the case of `COC(=O)C=C1CCC2C3CCC4=CC(=O)C(Br)CC4(C)C3C(=O)CC12C` (stereo unspecified), the Potency is 31.6 µM (active).
`CN1CCN(C2=C(Cl)C(=O)c3ccccc3C2=O)CC1`: the Potency was 16.8 µM (active).
Turning to `CN(C)S(=O)(=O)c1cccc(NC(=S)N/N=C/C2CC=CCC2)c1` (stereo unspecified), the Potency entry was “inactive”.
On to `Cc1ccc2nc3c(cc(C(=O)NC4CCS(=O)(=O)C4)n3Cc3ccccc3)c(=O)n2c1` (stereo unspecified), for which the Potency entry was “inactive”.
For `CCOC(=O)c1cnc2ccc(C)cc2c1Nc1ccc(N(CC)CC)cc1`, the Potency is 28.2 µM (active).
In the case of `N#C/C(=N\Nc1ccc(Cl)c(Cl)c1)C(=O)C1CC1`, the Potency was 25.1 µM (active).
Turning to `O=C(OC12CC3CC(CC(C3)C1)C2)c1ccc(NCc2cc(O)ccc2O)cc1`, the Potency is 8.44 µM (active).
With `CCCn1nc(NC(=O)CC(C)C)c2cc3cccc(C)c3nc21`, the Potency result was “inactive”.
Under `CC(=O)Nc1nnc(COc2ccc(Cl)cc2)s1` stands “inactive”; under `COc1cccc(/C=N/NC(=S)Nc2cccc(C(=O)O)c2)c1O`, “inactive”.
Regarding `COCCCn1c(N)c(-c2nc3ccccc3n2C)c2nc3ccccc3nc21`, the Potency result was “inactive”.
Under `C=CC(=O)/N=c1\sc2ccccc2n1-c1ccccc1` stands 37.7 µM (active).
The value for `Cc1ccc(-n2ncc3c(NCCCN(C)C)ncnc32)cc1Cl` was 39.8 µM (active); that for `Cc1c(OC(C)C(=O)NCCN2CCOCC2)ccc2c3c(c(=O)oc12)CCC3` (stereo unspecified) was “inactive”; that for `CCOC(=O)C1=C(C)NC(=O)NC1c1ccc(N2CCC(c3ccccc3)=N2)cc1` (stereo unspecified) was “inactive”.
Regarding `C#CCN1C(=O)S/C(=C\c2cc3c(cc2OC)OCO3)C1=O`, the Potency result is “inactive”.
For the compound `CN(C)c1ccc(NC2=C(Cl)C(=O)c3ccccc3C2=O)cc1`, the Potency is 25.1 µM (active).
As to `COc1ccc(-c2c(C)n[nH]c2-c2ccc(OC)c(C)c2O)cc1`, the Potency was 39.8 µM (active).
As for `O=C(O)c1cc(N/N=C/C=C/c2ccccc2)ccc1Cl`, the Potency entry was “inactive”.
The value for `CC(C)CC1C(=O)N(Cc2cn(CCC3OCCCO3)nn2)CCS(=O)(=O)N1Cc1ccc(-c2ccc(Cl)nc2)cc1` (stereo unspecified) was 31.6 µM (active); that for `COc1ccc(C2C=C(c3ccccc3)Nc3nc(NS(=O)(=O)c4ccc(Cl)cc4)nn32)cc1` (stereo unspecified) was “inactive”.
For the compound `CCOC(=O)C1CCCN(CC(=O)Nc2nc(-c3ccccc3)cs2)C1` (stereo unspecified), the Potency entry is “inactive”.
Under `COc1ccc(S(=O)(=O)N2CCN(Cc3cc(OC)c(OC)cc3OC)CC2)cc1` stands “inactive”; under `CC(C)C[C@H](NC(=O)c1[nH]cnc1C(=O)Nc1ccc(CNC(=O)OC(C)(C)C)cc1)C(=O)OC(C)(C)C`, 28.2 µM (active); under `O=C(C1=C(c2ccccc2)C(=O)c2ccccc2C1=O)c1ccccc1`, 7.08 µM (active).
As for `OC[C@@H]1[C@@H](c2ccc(Cl)cc2)C(c2ccc(F)cc2)=NN1c1ccccc1`, the Potency result is “inactive”.
On to `O=C(NC1CC1)c1cccc(S(=O)(=O)N2CCOCC2)c1`, for which the Potency entry was “inactive”.
With `O=C1c2ccccc2C(=O)c2[nH]c(O)nc21`, the Potency was 25.1 µM (active).
Turning to `COc1cc(NS(=O)(=O)c2ccc3ccccc3c2)c2ncccc2c1`, the Potency entry is “inactive”.
On to `CCc1nnc(NC(=O)c2sc3nc(C)cc(COC)c3c2N)s1`, for which the Potency result was “inactive”.
On to `C=CC[C@@H](CC(=O)N(CCO)Cc1ccccc1)C(=O)N[C@H](COC(=O)[C@@H](CC=C)CC(=O)OC(C)(C)C)c1ccccc1`, for which the Potency was 31.6 µM (active).
Consider `[O-][n+]1c(-c2ccccc2)c(O)nc2ccccc21`, for which the Potency result is “inactive”.
In the case of `CN(CCOc1ccc(Cl)cc1)C(=O)c1ccccc1SCC(=O)N1CCCC1`, the Potency entry was “inactive”.
With `CC1(C)CC(NC(=O)c2sc3cc(Cl)ccc3c2Cl)CC(C)(C)N1`, the Potency result is “inactive”.
With `CCC(C(=O)Nc1cc(OC)cc(OC)c1)n1nc(-c2ccc(C)c(C)c2)ccc1=O` (stereo unspecified), the Potency is 25.1 µM (active).
Turning to `CCN(CC(=O)NCc1cccs1)S(=O)(=O)c1ccc([N+](=O)[O-])cc1`, the Potency result is “inactive”.
For the compound `CC1C/C(=C\c2cccnc2)C(=O)/C(=C/c2cccnc2)C1` (stereo unspecified), the Potency was 11.2 µM (active).
In the case of `CC1CCN(c2ccc3c(c2)S(=O)(=O)c2cccc(C(=O)NCc4cccc(F)c4)c2C3=O)CC1`, the Potency entry was “inactive”.
The value for `Cc1[nH]c2ccccc2c1C1=CC(=O)C=CC1=O` was 39.8 µM (active).
